One experiment relates to HCI01 (cells of a triple-negative basal-like breast cancer xenograft). As to the kind of experiment: cell viability of combination (% of vehicle); higher = less cytotoxic. Conditions: 1 µM; 72 h; partner dose: 10 nM. As for the experimental part: (§1)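 PDX cells were treated for 72 h with each drug at 1 µM plus afatinib (10 nM; 1 µM for WHIM30). Luciferase viability is expressed as percent of vehicle.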
The test system of the next experiment is WHIM2 (cells of a triple-negative basal-like breast cancer xenograft). The experiment is described as above. The note with it: 1 µM; 72 h; partner dose: 10 nM. As to the method: as §1

Regarding `COCCn1c2c([n+](Cc3cnccn3)c1C)C(=O)c1ccccc1C2=O.[Br-]` + CN(C)C/C=C/C(=O)Nc1cc2c(Nc3ccc(F)c(Cl)c3)ncnc2cc1O[C@H]1CCOC1 [Afatinib], the “cell viability of combination” value in the experiment with HCI01 worked out at 18.3; in the experiment with WHIM2, 11.8.
The like results for `COCCOC(=O)C1=C(C)NC(C)=C(C(=O)OCC=Cc2ccccc2)C1c1cccc([N+](=O)[O-])c1` (centres undefined) [Cilnidipine] + CN(C)C/C=C/C(=O)Nc1cc2c(Nc3ccc(F)c(Cl)c3)ncnc2cc1O[C@H]1CCOC1 [Afatinib] were, in that order, 48.9 and 40.4.
For `CN(C)CC=CC(=O)Nc1cc2c(Nc3ccc(F)c(Cl)c3)ncnc2cc1OC1CCOC1` (centres undefined) [Afatinib (BIBW2992)] + CN(C)C/C=C/C(=O)Nc1cc2c(Nc3ccc(F)c(Cl)c3)ncnc2cc1O[C@H]1CCOC1 [Afatinib], in that order: 44.6 and 32.4.
For `COc1cc2nccc(Oc3ccc(NC(=O)Nc4cc(C)on4)c(Cl)c3)c2cc1OC` [Tivozanib (AV-951)] + CN(C)C/C=C/C(=O)Nc1cc2c(Nc3ccc(F)c(Cl)c3)ncnc2cc1O[C@H]1CCOC1 [Afatinib], in that order: 43.9 and 39.8.
As to `O=C(C=Cn1cnc(-c2cc(C(F)(F)F)cc(C(F)(F)F)c2)n1)NNc1cnccn1` + CN(C)C/C=C/C(=O)Nc1cc2c(Nc3ccc(F)c(Cl)c3)ncnc2cc1O[C@H]1CCOC1 [Afatinib], the “cell viability of combination” value in the experiment with HCI01 was found to be 39.3; in the experiment on WHIM2, 41.9.
The like results for `Clc1ccc(C(Cn2ccnc2)OCc2c(Cl)cccc2Cl)c(Cl)c1.O=[N+]([O-])O` (centres undefined) [Isoconazole nitrate] + CN(C)C/C=C/C(=O)Nc1cc2c(Nc3ccc(F)c(Cl)c3)ncnc2cc1O[C@H]1CCOC1 [Afatinib] were, in that order, 63.8 and 52.1.
For `Cl.Cl.Fc1ccc(C(c2ccc(F)cc2)N2CCN(CC=Cc3ccccc3)CC2)cc1` [Flunarizine 2HCl] + CN(C)C/C=C/C(=O)Nc1cc2c(Nc3ccc(F)c(Cl)c3)ncnc2cc1O[C@H]1CCOC1 [Afatinib], in that order: 63.3 and 50.6.
Consider `N.N.O=C([O-])C1(C(=O)[O-])CCC1.[Pt+2]` [Carboplatin] + CN(C)C/C=C/C(=O)Nc1cc2c(Nc3ccc(F)c(Cl)c3)ncnc2cc1O[C@H]1CCOC1 [Afatinib], for which the figures for the “cell viability of combination” value in the experiment with HCI01 and in the experiment on WHIM2 were 60.1 and 53.1, respectively.
For `Cc1ccc(C(=O)N(CCCN)C(c2nc3cc(Cl)ccc3c(=O)n2Cc2ccccc2)C(C)C)cc1` (centres undefined) + CN(C)C/C=C/C(=O)Nc1cc2c(Nc3ccc(F)c(Cl)c3)ncnc2cc1O[C@H]1CCOC1 [Afatinib], in that order: 50.5 and 35.8.
For `Cl.Fc1ccc(C2CCNCC2COc2ccc3c(c2)OCO3)cc1` (centres undefined) [Paroxetine HCl] + CN(C)C/C=C/C(=O)Nc1cc2c(Nc3ccc(F)c(Cl)c3)ncnc2cc1O[C@H]1CCOC1 [Afatinib], in that order: 52.3 and 49.6.
As for `Cc1c(Cl)cccc1Nc1ccccc1C(=O)O` [Tolfenamic Acid] + CN(C)C/C=C/C(=O)Nc1cc2c(Nc3ccc(F)c(Cl)c3)ncnc2cc1O[C@H]1CCOC1 [Afatinib], the entries for the “cell viability of combination” value in the experiment with HCI01 and in the experiment on WHIM2 were 57.3 and 51, respectively.
The like results for `Cc1c(C(=O)NN2CCCCC2)nn(-c2ccc(Cl)cc2Cl)c1-c1ccc(Cl)cc1` [Rimonabant] + CN(C)C/C=C/C(=O)Nc1cc2c(Nc3ccc(F)c(Cl)c3)ncnc2cc1O[C@H]1CCOC1 [Afatinib] were, in that order, 56.7 and 48.4.
